We go through 21 molecules from PubChem BioAssay (NCATS).

Records with an inconclusive call do not appear. A number with no mark means an inactive call. Activity calls are given as the source filed them. Calls follow the shape of the dose curve; as a rule, active = well fitted curve in the direction sought with a large enough effect; inconclusive = small, poorly fitted or top-dose-only effect, or another doubt; inactive = no such curve, though single readings can be large; an effect the other way counts as inactive or inconclusive.

A short description of experiment [1]: BET inhibitor-based combinations targeting novel dependencies in MECOM-rearranged (r) AML: SET-2 cell line (AID 2202231). Also: nearly all actives have a fitted effect of over 35% in size.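 As to viability: plate controls were DMSO treated cells for no effect and wells without cells for full effect.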 Particulars: SET-2 AML cells viability, CellTiter-Glo luminescence, 48 h; viability: hits give low values, concentration not given here. In a few lines:
(§1)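 Luminescent ATP readout (CellTiter-Glo) after 48 hr drug exposure gives viability. Curves span 11 concentrations and are normalized to DMSO and empty wells. Activity is reported as area under the curve and its Z-transform within each cell line.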
In general terms: ATP-based viability assays read luminescence as a measure of living cells.

Experiment [2] can be described thus: BET inhibitor-based combinations targeting novel dependencies in MECOM-rearranged (r) AML: OCI-AML3 cell line (AID 2202232). Also: nearly all actives have a fitted effect of over 35% in size.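 As to viability (% of control): series mostly up to about 46 µM; plate controls were DMSO vehicle wells for no effect and wells without cells for full effect.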 Particulars: Potency: OCI-AML3 viability. The essentials: as §1
A short description of experiment [3]: BET inhibitor-based combinations targeting novel dependencies in MECOM-rearranged (r) AML: MV-4-11 cell line (AID 2202233). Also: nearly all actives have a fitted effect of over 45% in size.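 As to viability, % of control: plate controls were DMSO for no effect and blank wells for full effect.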 In a few lines:
(§2)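 Luminescent ATP readout (CellTiter-Glo, 15 min at room temperature) after 48 hr drug exposure gave viability. Dose-response curves, normalized to DMSO and empty-well controls, were summarized as area under the curve and its mean-centred Z-score.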

The nature of experiment [4]: BET inhibitor-based combinations targeting novel dependencies in MECOM-rearranged (r) AML: UCSD-AML1 cell line (AID 2202235). Also: nearly all actives have a fitted effect of over 40% in size.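 As to viability (% of control): series mostly up to about 46 µM; plate controls were DMSO vehicle wells for no effect and blank wells for full effect.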 In a few lines: as §2
A short description of experiment [5]: BET inhibitor-based combinations targeting novel dependencies in MECOM-rearranged (r) AML: AML-191 cell line (AID 2202236; also: nearly all actives have a fitted effect of over 35% in size;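 as to viability (% of control): plate controls were vehicle wells for no effect and wells without cells for full effect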). In a few lines:
as §1

Experiment [6] can be described thus: BET inhibitor-based combinations targeting novel dependencies in MECOM-rearranged (r) AML: HNT-34 cell line (AID 2202234). Also: nearly all actives have a fitted effect of over 35% in size. In a few lines:
as §2

The nature of experiment [7]: BET inhibitor-based combinations targeting novel dependencies in MECOM-rearranged (r) AML: AML-194 cell line (AID 2202237; also: nearly all actives have a fitted effect of over 40% in size;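 as to viability (% of control): plate controls were vehicle wells for no effect and wells without cells for full effect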). In a few lines:
as §1

Usually viability stands for a read-out of living cells in per cent, often relative to untreated cells.
Potency is read from the fitted curve at half-maximal effect.

Take `C[C@@]12O[C@@H](C[C@]1(O)CO)n1c3ccccc3c3c4c(c5c6ccccc6n2c5c31)CNC4=O`: the Potency in experiment [1] is 0.417 µM (active); in experiment [2], 0.417 µM (active); in experiment [3] it was 0.0118 µM (active); in experiment [4] it was 0.118 µM (active); in experiment [5] it was 0.0525 µM (active).
Regarding `O=C(NO)c1ccc(C2=Nc3ccccc3Oc3ccccc32)cc1`, the Potency in experiment [1] was 2.95 µM (active); in experiment [2], 5.25 µM (active); in experiment [3], 1.86 µM (active); in experiment [6] it was 3.72 µM (active); in experiment [7] it was 4.68 µM (active).
On to `Cc1ccc(S(=O)(=O)Nc2cc(-c3ccc(C#N)s3)ccc2C)cc1`, for which the Potency is 0.0742 µM (active) in experiment [1]; 0.0934 µM (active) in experiment [2]; 0.105 µM (active) in experiment [3]; 0.0661 µM (active) in experiment [4]; 0.0742 µM (active) in experiment [5]; 0.0833 µM (active) in experiment [7].
Consider `CSc1ccc(C(=O)/C=C/c2cc(C)c(OC(C)(C)C(=O)O)c(C)c2)cc1`, for which the Potency in experiment [1] is 34 µM (active); in experiment [2], 30.3 µM (active); in experiment [3], 6.05 µM (active). In addition, the Potency result in experiment [4] was “inactive”.
In the case of `CO[C@H]1C(=O)[C@]2(C)[C@@H](OC)C[C@H]3OC[C@@]3(OC(C)=O)[C@H]2[C@H](OC(=O)c2ccccc2)[C@]2(O)C[C@H](OC(=O)[C@H](O)[C@@H](NC(=O)OC(C)(C)C)c3ccccc3)C(C)=C1C2(C)C`, the Potency in experiment [1] is 0.0037 µM (active); in experiment [2], 0.0026 µM (active); in experiment [3], 0.0023 µM (active); in experiment [4], 0.0023 µM (active); in experiment [5], 0.0037 µM (active); in experiment [7], 0.0042 µM (active).
Take `O=c1[nH]c(=O)n([C@H]2C[C@H](O)[C@@H](CO)O2)cc1C(F)(F)F`: the Potency was 5.9 µM (active) in experiment [1]; 1.66 µM (active) in experiment [2]; 1.05 µM (active) in experiment [3]; 1.48 µM (active) in experiment [4]; 1.32 µM (active) in experiment [5]; 4.68 µM (active) in experiment [7].
Take `C/C=C(/C)C(=O)O[C@H]1C(C)=CC23C(=O)C(C=C(CO)[C@@H](O)[C@]12O)[C@H]1[C@@H](C[C@H]3C)C1(C)C` (stereo not given in full): the Potency is 7.42 µM (active) in experiment [1], 0.0053 µM (active) in experiment [2], 0.0525 µM (active) in experiment [3] and 0.0019 µM (active) in experiment [4].
For `Cc1ccc(NS(=O)(=O)c2cccc(C#N)c2)c2[nH]cc(C#N)c12`, the Potency in experiment [1] was 14.8 µM (active); in experiment [2], 1.18 µM (active); in experiment [3], 0.296 µM (active); in experiment [4], 0.833 µM (active).
For `Cc1ccc(C(=O)N(CCCN)[C@@H](c2nc3cc(Cl)ccc3c(=O)n2Cc2ccccc2)C(C)C)cc1`, the Potency in experiment [1] is 0.105 µM (active); in experiment [2], 0.0295 µM (active); in experiment [3], 0.0417 µM (active); in experiment [4] it was 0.0263 µM (active); in experiment [5], 0.0417 µM (active).
Take `CN1C(=O)N[C@H](Cc2c[nH]c3c(Cl)cccc23)C1=O`: the viability in experiment [1] was 113%. The Potency result in experiment [2], in experiment [4] and in experiment [5] was “inactive” in each case. In addition, the Potency in experiment [3] was 37.2 µM (active).
As for `CN(C)CCNC(=O)NC[C@H]1CC[C@@H]2[C@H](O1)c1cc(C(F)(F)F)ccc1N[C@H]2c1ccccc1`, the Potency in experiment [1] is 0.742 µM (active); in experiment [2] it was 0.296 µM (active); in experiment [3], 0.296 µM (active); in experiment [4], 0.235 µM (active); in experiment [5], 0.332 µM (active); in experiment [7], 0.332 µM (active).
With `O=C(/C=C/c1cccnc1)NCCCCC1CCN(C(=O)c2ccccc2)CC1`, in experiment [1], the viability was 119%. Moreover, the Potency was 0.0042 µM (active) in experiment [2], 0.0209 µM (active) in experiment [3], 0.0083 µM (active) in experiment [4] and 0.0059 µM (active) in experiment [5]. The Potency entry in experiment [7] is “inactive”.
As for `CNc1ncc2cc(-c3cc(NC(=O)NCCC(C)(C)C)c(F)cc3C)c(C)nc2n1`, the Potency was 2.35 µM (active) in experiment [1], 0.662 µM (active) in experiment [2], 0.468 µM (active) in experiment [3] and 1.05 µM (active) in experiment [4].
As for `N=C(N)c1ccc2nc(-c3cc(CC(=O)N[C@@H](CC(=O)O)C(=O)O)cc(-c4cc(S(N)(=O)=O)ccc4O)c3O)[nH]c2c1`, the viability in experiment [1] was 117%. In addition, the Potency result in experiment [2], in experiment [3], in experiment [4], in experiment [5] and in experiment [7] was “inactive” throughout.
As to `Cc1cc(/C=c2/sc3nc4ccccc4n3c2=O)c(C)n1-c1ccccc1`, the viability in experiment [1] was 105%. The Potency is 14.8 µM (active) in experiment [2], 20.9 µM (active) in experiment [3] and 16.6 µM (active) in experiment [5]. Also, the Potency entry in experiment [4] was “inactive”.
For the molecule `COc1ccc2c(c1OC)C(=O)OC2[C@H]1c2c(cc3c(c2OC)OCO3)CCN1C` (stereo not given in full), the Potency in experiment [1] is 16.6 µM (active); in experiment [2], 20.9 µM (active); in experiment [3] it was 18.6 µM (active); in experiment [5], 13.2 µM (active); in experiment [7], 20.9 µM (active). Besides, in experiment [4], the Potency entry is “inactive”.
In the case of `Cc1cc(O)cc2c1[C@]1(C)CC[C@H]3C(C)(C)CCC[C@]3(C)[C@H]1C2`, the viability in experiment [1] was 50.3%. In addition, the viability (% of control) is 14.4% [at 5.12 µM] in experiment [2] and 14.8% [at 5.12 µM] in experiment [4]. In addition, the viability, % of control in experiment [3] was 0.199% [at 5.12 µM].
Regarding `CCC[C@H](Nc1nc(-c2ccc(NC(=O)NCC)c(OC)c2)ncc1C)c1cccnc1`, the Potency in experiment [1] was 0.118 µM (active); in experiment [2] it was 0.105 µM (active); in experiment [3], 0.0525 µM (active); in experiment [4] it was 0.132 µM (active); in experiment [5], 0.105 µM (active); in experiment [7], 0.105 µM (active).
As to `CC(C)(C)c1[nH]cnc1/C=c1\[nH]c(=O)/c(=C/c2ccccc2)[nH]c1=O`, the Potency in experiment [1] is 0.0833 µM (active); in experiment [2], 0.0742 µM (active); in experiment [3], 0.0833 µM (active); in experiment [4], 0.059 µM (active); in experiment [5], 0.059 µM (active); in experiment [7], 0.0742 µM (active).
Turning to `O=[N+]([O-])c1ccc(O)c2ncccc12`, the Potency in experiment [1] was 16.6 µM (active); in experiment [2], 14.8 µM (active); in experiment [3] it was 13.2 µM (active); in experiment [6], 7.42 µM (active); in experiment [7] it was 9.34 µM (active).
On to `CC[C@]12C=CCN3CC[C@@]4(c5cc([C@@]6(C(=O)OC)CC7C[C@@H](C(C)(F)F)CN(Cc8c6[nH]c6ccccc86)C7)c(OC)cc5N(C)[C@H]4[C@@](O)(C(=O)OC)[C@@H]1OC(C)=O)[C@@H]32` (stereo not given in full), for which the Potency was 1.66 µM (active) in experiment [1]; 0.296 µM (active) in experiment [2]; 0.417 µM (active) in experiment [3]; 0.468 µM (active) in experiment [4]; 0.372 µM (active) in experiment [5]; 0.332 µM (active) in experiment [7].
